The values that follow come from PubChem BioAssay.

Test [1] deals with Plasmodium falciparum Sir2 (PF13_0152, Sir2A). Briefly: Plasmodium falciparum Sir2A binding compounds – biochemical, small-molecule microarray, 635 nm fluorescence, primary screen (AID 1098).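 Also: score merges spot fluorescence intensity with its signal-to-noise ratio.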 The settings on record: fluorescence 635 nm, higher = more signal.
Test [2] can be described thus: probe aDKK1 binding to arrayed compounds – biochemical, biotinylated probe, 635/667 nm fluorescence, primary screen (AID 1099).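 Also: score merges 667nm spot fluorescence with signal to noise across triplicate slides.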 As to conditions: small-molecule microarray, higher = more signal.
Test [3] can be described thus: probe aCHRDL2 binding to arrayed compounds – biochemical, biotinylated probe, 635/667 nm fluorescence, primary screen (AID 1100). As to conditions: small-molecule microarray, higher = more signal.
The nature of test [4]: change in splice reporter luminescence, either direction, cell-based, HEK293, spliceosome inhibition project, primary screen (AID 1101).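 Also: HEK293 cells carrying a splicing-competent luciferase reporter gene; test concentration not given here.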 As to conditions: HEK293 splicing luciferase reporter, 24 h, higher = more signal, called active from +8 up or from −8 down. (A reporter such as luciferase makes a cellular process visible.)
In test [5] the target is Fibroblast growth factor 10 (Homo sapiens) (UniProt O15520). Kind of test: compounds binding fibroblast growth factor 10 – biochemical, small-molecule microarray, 635 nm fluorescence, primary screen (AID 1102). As to conditions: FGF10 binding, fluorescence 635 nm, higher = more signal.
Chain of Fibroblast growth factor 10 (Homo sapiens) (O15520 whole entry, looked up): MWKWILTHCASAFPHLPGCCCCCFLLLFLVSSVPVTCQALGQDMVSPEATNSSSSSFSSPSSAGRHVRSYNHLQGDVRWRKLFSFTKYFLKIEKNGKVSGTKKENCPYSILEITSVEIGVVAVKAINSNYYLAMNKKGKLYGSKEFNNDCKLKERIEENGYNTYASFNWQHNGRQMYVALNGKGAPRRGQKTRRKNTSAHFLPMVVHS
The subject of test [6] is glycogen synthase kinase-3 (GSK3A per assay name; protocol says GSK3B). Briefly: compounds binding glycogen synthase kinase-3 – biochemical, small-molecule microarray, 635 nm fluorescence, GSK3A, primary screen (AID 1103). Also: the record names both GSK3A and GSK3B. The settings on record: fluorescence 635 nm, higher = more signal.
For test [7], the target named is Epidermal growth factor receptor (Homo sapiens) (UniProt P00533). Kind of test: compounds binding epidermal growth factor receptor – biochemical, small-molecule microarray, 635 nm fluorescence, primary screen (AID 1104).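 Also: score merges 667 nm emission intensity with spot signal to noise over triplicate slides.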 The settings on record: EGFR binding, higher = more signal.
Chain of Epidermal growth factor receptor (Homo sapiens) (P00533 whole entry, looked up): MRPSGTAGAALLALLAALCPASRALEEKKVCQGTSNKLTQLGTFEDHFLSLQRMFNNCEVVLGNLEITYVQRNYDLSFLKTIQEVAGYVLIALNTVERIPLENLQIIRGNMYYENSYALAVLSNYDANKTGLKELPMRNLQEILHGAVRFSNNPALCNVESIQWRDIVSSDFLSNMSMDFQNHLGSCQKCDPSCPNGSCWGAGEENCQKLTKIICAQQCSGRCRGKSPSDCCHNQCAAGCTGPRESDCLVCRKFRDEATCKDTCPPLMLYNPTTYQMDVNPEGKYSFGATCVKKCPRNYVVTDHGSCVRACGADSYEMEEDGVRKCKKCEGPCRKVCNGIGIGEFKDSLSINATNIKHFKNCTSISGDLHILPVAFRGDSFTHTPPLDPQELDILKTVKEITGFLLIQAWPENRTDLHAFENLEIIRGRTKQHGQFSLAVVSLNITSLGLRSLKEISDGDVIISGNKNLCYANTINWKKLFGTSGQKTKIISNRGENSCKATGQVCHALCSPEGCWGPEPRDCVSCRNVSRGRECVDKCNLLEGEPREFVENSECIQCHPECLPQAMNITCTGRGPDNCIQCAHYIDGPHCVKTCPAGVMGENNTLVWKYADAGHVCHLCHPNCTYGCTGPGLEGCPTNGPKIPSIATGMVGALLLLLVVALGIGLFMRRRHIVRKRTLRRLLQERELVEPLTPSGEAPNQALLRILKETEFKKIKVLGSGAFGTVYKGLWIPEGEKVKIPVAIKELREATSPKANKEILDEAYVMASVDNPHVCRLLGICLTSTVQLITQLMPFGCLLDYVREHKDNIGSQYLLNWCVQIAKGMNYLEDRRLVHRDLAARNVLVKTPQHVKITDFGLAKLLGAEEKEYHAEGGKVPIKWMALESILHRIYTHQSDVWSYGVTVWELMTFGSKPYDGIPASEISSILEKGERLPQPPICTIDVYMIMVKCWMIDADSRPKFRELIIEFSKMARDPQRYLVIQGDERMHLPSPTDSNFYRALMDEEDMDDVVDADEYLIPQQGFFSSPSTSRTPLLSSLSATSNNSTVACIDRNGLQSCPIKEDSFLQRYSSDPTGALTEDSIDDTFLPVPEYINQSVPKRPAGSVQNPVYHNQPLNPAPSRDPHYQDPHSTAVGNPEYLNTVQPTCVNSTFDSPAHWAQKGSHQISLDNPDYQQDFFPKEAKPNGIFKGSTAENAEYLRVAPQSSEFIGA
In test [8] the target is Follistatin-related protein 3 (Homo sapiens) (UniProt O95633). Briefly: compounds binding follistatin-related protein 3 – biochemical, small-molecule microarray, 635 nm fluorescence, primary screen (AID 1105).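 Also: score merges emission near 667 nm and signal to noise per printed spot across three slides.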 The settings on record: FSTL3 binding, higher = more signal.
Chain of Follistatin-related protein 3 (Homo sapiens) (O95633 whole entry, looked up): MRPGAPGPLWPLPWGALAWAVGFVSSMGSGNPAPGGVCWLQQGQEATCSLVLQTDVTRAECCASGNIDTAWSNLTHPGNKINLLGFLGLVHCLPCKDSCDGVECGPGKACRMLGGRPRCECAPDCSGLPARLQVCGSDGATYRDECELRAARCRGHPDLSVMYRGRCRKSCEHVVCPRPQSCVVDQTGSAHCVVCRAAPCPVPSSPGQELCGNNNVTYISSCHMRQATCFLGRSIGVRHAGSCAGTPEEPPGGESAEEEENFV
Test [9] concerns the target Dickkopf-related protein 1 (Homo sapiens) (UniProt O94907). Kind of test: small molecules binding DKK1 protein – biochemical, small-molecule microarray, 635 nm fluorescence scan, primary screen (AID 1106).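 Also: score merges emission near 667 nm with signal to noise over three replicate slides.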 As to conditions: higher = more signal.
The test system of test [10] is Inhibin beta A chain (activin A). Briefly: small molecules binding activin A – biochemical, small-molecule microarray, 635 nm fluorescence scan, primary screen (AID 1107).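 Also: mouse activin A protein probed at 4.33 µg/mL on printed slides; score merges bound-protein fluorescence near 667 nm with spot signal-to-noise.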 As to conditions: INHBA, higher = more signal.
In test [11] the test system is Human papillomavirus type 1a protein E7 (residues 44-93). Briefly: small molecules binding HPV E7 44-93 – biochemical, small-molecule microarray, residues 44-93, 635 nm fluorescence, primary screen (AID 1108).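 Also: E7 fragment applied at 1 µg/mL in TBST for 1 h at 4 C; score combines spot fluorescence with its signal to noise ratio.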 As to conditions: fluorescence 635 nm, higher = more signal.
Test [12] is described as follows: hepatitis C replication reporter changes, two-sided – Huh7 cells, luciferase reporter, HCV replication inhibitor project, primary screen (AID 1109).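 Also: huh7 hepatoma cells harbouring a luciferase neomycin HCV replicon reporter; luciferase luminescence as measure of HCV replicon replication; test concentration not given here.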 The settings on record: Huh7 HCV replicon luciferase reporter, 48 h; higher = more signal.
Test [13] addresses Left-right determination factor 2 (Homo sapiens) (UniProt O00292). Kind of test: small molecules binding LEFTY2 protein – biochemical, small-molecule microarray, 635 nm fluorescence scan, primary screen (AID 1110). As to conditions: higher = more signal.
Test [14] has as its target Calmodulin-1 (Homo sapiens) (UniProt P0DP23). Kind of test: small molecules binding calmodulin-1 with EGTA – biochemical, small-molecule microarray, Cy5-labelled CALM1, profiling panel (AID 1111).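 Also: labelled calmodulin applied in Tris saline Tween buffer holding calcium plus EGTA and DTT.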 As to conditions: Cy5-CALM1 binding fluorescence, higher = more signal.
The target is the same in test [15]. Kind of test: small molecules binding Ca-loaded calmodulin-1 – biochemical, small-molecule microarray, Cy5-labelled CALM1, plus calcium, artefact control for SMM control-protein annotation, profiling panel (AID 1112).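 Also: score merges spot fluorescence with signal to noise from triplicate slides.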 As to conditions: Cy5-CALM1 binding fluorescence, higher = more signal.
Test [16] can be described thus: probe aWnt5a binding to arrayed compounds – biochemical, biotinylated probe, 635/667 nm fluorescence, primary screen (AID 1113).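 Also: score merges 667 nm fluorescence intensity with signal-to-noise per printed feature.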 The settings on record: small-molecule microarray, higher = more signal.
Test [17] is described as follows: probe aShh binding to arrayed compounds – biochemical, biotinylated probe, 635/667 nm fluorescence, primary screen (AID 1114).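 Also: probe is biotin-labelled aShh protein from a stem cell growth factor screen; measures binding of labelled protein to compounds printed on the slide; score merges feature fluorescence at 667 nm with signal-to-noise.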 As to conditions: small-molecule microarray, higher = more signal.
Test [18] is described as follows: probe aNog binding to arrayed compounds – biochemical, biotinylated probe, 635/667 nm fluorescence, primary screen (AID 1115).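 Also: probe is biotinylated aNog protein used at 0.15 µg/mL for 1 h at 4 C; z-score combines 667 nm fluorescence of each spot with its signal to noise.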 As to conditions: small-molecule microarray, higher = more signal.
In test [19] the target is Torsin-1A-interacting protein 1 (Homo sapiens) (UniProt Q5JTV8). Briefly: compound microarray binding of lysate hLAP1 – cell lysate, small-molecule microarray, COS7 lysate, 635/667 nm fluorescence, primary screen (AID 1116). The settings on record: 635 nm fluorescence, higher = more signal.
Chain of Torsin-1A-interacting protein 1 (Homo sapiens) (Q5JTV8 whole entry, looked up): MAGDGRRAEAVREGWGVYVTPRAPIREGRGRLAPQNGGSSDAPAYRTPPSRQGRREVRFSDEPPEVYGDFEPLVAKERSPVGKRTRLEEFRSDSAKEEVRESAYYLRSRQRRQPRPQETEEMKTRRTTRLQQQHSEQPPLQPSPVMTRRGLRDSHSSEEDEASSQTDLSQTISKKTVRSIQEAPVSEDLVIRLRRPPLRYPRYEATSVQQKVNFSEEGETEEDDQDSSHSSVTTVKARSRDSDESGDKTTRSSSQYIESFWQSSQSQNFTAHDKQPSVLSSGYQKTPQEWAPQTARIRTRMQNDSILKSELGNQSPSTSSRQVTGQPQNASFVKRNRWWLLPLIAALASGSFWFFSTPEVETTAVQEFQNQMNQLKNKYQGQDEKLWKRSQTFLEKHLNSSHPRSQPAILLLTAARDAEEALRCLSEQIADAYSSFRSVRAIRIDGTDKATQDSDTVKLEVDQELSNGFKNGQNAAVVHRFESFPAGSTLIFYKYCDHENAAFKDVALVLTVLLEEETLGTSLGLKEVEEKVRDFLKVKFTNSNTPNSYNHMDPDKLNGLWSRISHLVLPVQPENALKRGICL
The target in test [20] is Alpha-bungarotoxin (Bungarus multicinctus) (UniProt P60615). Briefly: compounds binding labelled alpha-BTX control protein – biochemical, small-molecule microarray, Alexa647 label, 635/667 nm fluorescence, artefact control for SMM control protein annotation, profiling panel (AID 1117). The settings on record: alpha-BTX-A647 binding fluorescence, higher = more signal.
Chain of Alpha-bungarotoxin (Bungarus multicinctus) (P60615 whole entry, looked up): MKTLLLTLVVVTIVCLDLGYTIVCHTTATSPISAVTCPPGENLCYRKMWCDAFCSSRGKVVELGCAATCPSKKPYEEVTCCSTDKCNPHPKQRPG

Each structure is given as a SMILES string. The source made the active and inactive calls.

Chain of Left-right determination factor 2 (Homo sapiens) (O00292 whole entry, looked up): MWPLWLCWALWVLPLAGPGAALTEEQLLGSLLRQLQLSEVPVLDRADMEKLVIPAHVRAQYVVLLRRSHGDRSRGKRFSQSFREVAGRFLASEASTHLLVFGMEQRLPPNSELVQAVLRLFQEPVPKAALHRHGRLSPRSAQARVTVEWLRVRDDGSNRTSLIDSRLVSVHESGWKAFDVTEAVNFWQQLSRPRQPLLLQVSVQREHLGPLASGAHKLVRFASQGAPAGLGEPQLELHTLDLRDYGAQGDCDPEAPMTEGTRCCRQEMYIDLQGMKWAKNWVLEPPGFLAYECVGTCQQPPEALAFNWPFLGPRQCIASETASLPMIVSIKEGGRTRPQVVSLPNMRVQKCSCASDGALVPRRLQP
Chain of Dickkopf-related protein 1 (Homo sapiens) (O94907 whole entry, looked up): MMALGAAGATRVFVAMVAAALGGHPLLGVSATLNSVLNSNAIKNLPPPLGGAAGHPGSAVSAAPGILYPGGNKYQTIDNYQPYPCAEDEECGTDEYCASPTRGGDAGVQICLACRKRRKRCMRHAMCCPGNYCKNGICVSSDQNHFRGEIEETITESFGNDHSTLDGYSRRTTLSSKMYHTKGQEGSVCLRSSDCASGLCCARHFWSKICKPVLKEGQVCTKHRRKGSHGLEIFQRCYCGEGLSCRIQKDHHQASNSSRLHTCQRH

Take `CO[C@H]1O[C@H](CO)[C@@H](OC(=O)Nc2ccc(C#N)cc2)[C@H](OC(=O)c2cc3ccccc3[nH]2)[C@H]1OC(=O)c1cc2ccccc2[nH]1`: the composite z-score in [1] is 1.19; in [2], 0.149; in [3] it was 0.19; in [5], 0.747; in test [6], 1.16; in [7], 0.119. The composite z-score in [8] is 0.588; in test [9], 0.295; in test [10], 0.354; in test [11], 1.33; in [13], 0.339; in test [14], 2.07. Moreover, the composite z-score was 0.299 in test [15]; -0.206 in test [16]; -0.0769 in test [17]; 0.569 in test [18]; 2.09 in test [19]; 2.63 in test [20]. For the same compound, the z-score is -0.561 (inactive) in test [4] and -2.2 in test [12].

`COc1ccc(OC[C@H]2Cc3c(-c4ccccc4)nc4c(c3CO2)CN(CCOc2ccccc2)CC4)cc1`: the composite z-score in [1] is 1.07; in test [2] it was 0.521; in test [3], -0.233; in [5] it was 0.883; in test [6], 0.94; in test [7], 0.487. Besides, the composite z-score was found to be 1.03 in test [8]; 0.85 in test [9]; 0.726 in [10]; 1.22 in [11]; 0.722 in [13]; 0.59 in test [14]. The composite z-score in test [15] is -0.243; in test [16], -0.0399; in test [17], 0.0815; in test [18], 0.0637; in test [19] it was 0.423; in test [20] it was 1.13. For the same compound, the results for the z-score in test [4] and in [12] were -1.47 (inactive) and -1.77, respectively.

Take `COCC1=C2[C@@H](CCc3ccccc3)OB(O)C[C@@H]2n2c(=O)n(-c3ccccc3)c(=O)n2C1`: the composite z-score was 0.48 in test [1]; -0.32 in [2]; -0.448 in test [3]; 0.511 in [5]; -0.114 in test [6]; 0.492 in test [7]. The composite z-score was 0.444 in test [8]; 0.374 in test [9]; 0.632 in [10]; -0.289 in test [11]; 0.26 in test [13]; -0.455 in [14]. Also, the composite z-score in test [15] was -0.438; in test [16] it was -0.158; in test [17], -0.304; in [18], -0.213; in test [19] it was 0.152; in test [20] it was -0.148. In addition, the z-score in [4] is 0.184 (inactive); in test [12] it was 0.332.

For `CC(C)c1ccc(NN2C(C(O)c3ccc4c(c3)OCO4)C=CC3C(=O)N(c4ccccc4)C(=O)C32)cc1` (stereo not given), the composite z-score in test [1] worked out at 1.19; in [2], 0.521; in [3], 0.944; in [5] it was 0.584; in test [6], 1.18; in [7] it was 0.407. Besides, the composite z-score in test [8] was 0.886; in [9], 0.263; in [10], 0.581; in [11] it was 0.688; in test [13] it was 0.168; in [14], 2.56. Besides, the composite z-score in test [15] is 1.28; in test [16] it was 0.0775; in test [17], 0.108; in test [18] it was 2.13; in test [19] it was 2.2; in test [20] it was 1.92. The z-score in [4] was 1.18 (inactive); in test [12] it was 1.11.

As for `CCCC=C(CCC)[C@@H](NC(=O)c1ccc(-c2ccccc2)cc1)c1ccc(C(=O)OC)cc1`, the composite z-score was 0.407 in test [1]; 0.245 in test [2]; 1 in test [3]; -0.316 in [5]; 0.472 in test [6]; -0.237 in test [7]. For the same compound, the composite z-score was 0.0286 in [8]; -0.673 in [9]; 0.244 in test [10]; 1.38 in [11]; -0.394 in test [13]; 1.84 in [14]. Moreover, the composite z-score amounted to 1.31 in [15]; 0.194 in test [16]; 0.0195 in [17]; 1.25 in test [18]; 0.421 in [19]; 0.93 in test [20]. Besides, the z-score in test [4] was -0.492 (inactive); in test [12], -0.552.

For `O=C1[C@H]2[C@H]3[C@H](O)[C@H](O)CC(=NOCc4ccccc4)[C@H]3CC[C@H]2C(=O)N1C[C@@H]1CCCO1`, the composite z-score was 0.565 in [1]; 0.114 in test [2]; -0.418 in [3]; 0.863 in [5]; 0.632 in test [6]; 0.582 in test [7]. Further, the composite z-score in [8] is 0.728; in test [9], 1.11; in test [10], -0.209; in test [11] it was 0.536; in [13], 0.873; in test [14] it was 0.0951. The composite z-score in test [15] is -0.223; in test [16], -0.0685; in [17] it was -0.138; in test [18], 0.0715; in test [19], 0.278; in test [20], 0.0902. The figures for the z-score in test [4] and in test [12] were 0.0221 (inactive) and 0.188, respectively.
